In the library only some 6.6% were active in any assay of this set; here they are far more common.
Autofluor counter: flagged as autofluorescent in microsphere protease counterscreen | compound autofluorescence counterscreen, microsphere flow cytometry; stronger effect = higher value | fluorescence intensity (test concentration not listed) | hit rate 3.1% among 360,000 | AID 624483; in the data active = fluorescence intensity above about 16000; inconclusive = no clear call, values can overlap the other calls
BoNT-F LC inh: inhibitors of Botulinum neurotoxin F light chain protease; Multiplex microsphere protease cleavage assay, flow cytometry; inhibition, % at 10 µM; hit rate 0.22% among 360,000; AID 588497; in the data active = inhibition above about 35%, passing the limit was not always enough; inconclusive = no clear call, values can overlap the other calls; also: plate controls were buffer without enzyme for full effect and enzyme alone for no effect
Mtb FBA inh: inhibitors of M. tuberculosis fructose-bisphosphate aldolase; inhibition, % at 1 µM; hit rate 2.3% among 360,000; P9WQA3; purified M. tuberculosis FBA, fluorescence read-out; in the data active = inhibition above about 27%;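 also: 0% = vehicle and 100% = reference inhibitor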
Target sequence (P9WQA3 whole entry, looked up): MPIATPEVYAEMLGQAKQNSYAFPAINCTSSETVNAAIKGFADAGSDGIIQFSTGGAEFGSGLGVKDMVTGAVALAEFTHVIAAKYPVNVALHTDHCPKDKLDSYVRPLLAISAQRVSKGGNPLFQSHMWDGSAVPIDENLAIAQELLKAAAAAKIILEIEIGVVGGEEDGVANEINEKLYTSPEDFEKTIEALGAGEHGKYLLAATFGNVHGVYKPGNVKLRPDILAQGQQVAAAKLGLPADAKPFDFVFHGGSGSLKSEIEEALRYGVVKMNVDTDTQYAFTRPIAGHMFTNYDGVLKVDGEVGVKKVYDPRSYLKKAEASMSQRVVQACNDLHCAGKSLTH
BoNT-A LC inh2: inhibitors of Botulinum neurotoxin A light chain protease | inhibition, % at 10 µM | hit rate 0.17% among 360,000 | multiplex microsphere protease substrate cleavage, flow cytometry; also: plate controls were buffer without enzyme for full effect and enzyme alone for no effect
Anthrax LF prot: inhibitors of Bacillus anthracis lethal factor protease. AID 588501. P15917. hit rate 0.12% among 360,000. multiplex microsphere protease cleavage assay, LF. inhibition, % at 10 µM; also: plate controls were buffer without enzyme for full effect and enzyme alone for no effect
GDH-TPI inh: inhibits GDH-TPI coupling enzymes, artifact for Mtb FBA screen. hit rate 1.2% among 360,000. AID 588335. GDH-TPI coupled enzyme counterscreen, NADH absorbance. inhibition, % at 4.8 µM; in the data active = inhibition above about 30%;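 also: 0% = DMSO wells and 100% = wells lacking the enzyme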
The depositor's hits bear a star; u = inconclusive; x = not tested or not shown; + = active, no number. Rule as the data show it, unless noted: active = inhibition above about 30%; inconclusive = no clear call, values can overlap the other calls; inactive = below that.

SMILES | Autofluor counter | BoNT-F LC inh | Mtb FBA inh | BoNT-A LC inh2 | Anthrax LF prot | GDH-TPI inh
COc1ccc(CCNC(=O)c2cc3c(=O)n4ccccc4nc3n(CCCN3CCOCC3)c2=N)cc1 | 4305 | -1.1 | 14.0 | 3.0 | 1.0 | 12.6
O=c1cc(-c2ccccc2)oc2ccc(Br)cc12 | 3863 | -8.1 | 3.9 | -0.9 | -9.6 | 9.7
O=[N+]([O-])c1ccc(-c2nc3ccc([N+](=O)[O-])cc3[nH]2)cc1 | 2363 | -6.5 | 1.5 | 2.0 | -1.7 | 31.2*
CCOc1ccc(-c2nnc(SCC(=O)Nc3ccc4c(c3)c3ccccc3n4CC)n2N)cc1 | 16867* | -2.0 | 1.5 | -0.8 | 0.0 | 23.0
CCn1c(C(=O)OC)cc2c1ccn2-c1ccc(F)cc1 | 3320 | -12.6 | -6.6 | -0.6 | -4.6 | 13.7
COc1ccccc1CNC(=O)C1CCN(c2ncnc3c2nc2n3CCCCC2)CC1 | 4482 | 0.7 | 1.2 | 1.5 | -1.6 | -1.7
O=C(Nc1ccc2c(c1)OCO2)c1cc(-c2ccccc2Cl)on1 | 5393 | 1.9 | 6.6 | 1.0 | 0.7 | -3.0
COc1ccc(OC)c(NC(=O)Cc2coc3cc(C)cc(C)c23)c1 | 22476* | -0.6 | 0.8 | u | -4.0 | 8.5
CN(Cc1ccc(Cl)c(Cl)c1)C(=O)C1=CC=CN2CCS(=O)(=O)N=C12 | 4034 | 6.4 | 8.8 | 0.2 | -6.1 | 5.7
O=S(=O)(Nc1ccc(-c2nc3cccnc3s2)cc1)c1ccccc1F | 3935 | 0.5 | + | 0.2 | 1.7 | 62.5*
Clc1cccc(Oc2ncc(CN3CCOCC3)s2)c1 | 21630* | 3.7 | 2.3 | 2.4 | 0.6 | 3.9
Cn1c(=O)c2c(nc(NCc3ccc4c(c3)OCO4)n2Cc2ccccc2)n(C)c1=O | 3740 | -2.4 | 8.1 | 0.4 | -1.6 | 4.5
OC(CN1CCCCC1)Cn1c2ccccc2c2ccccc21 (stereo unspecified) | 3661 | -22.3 | 3.3 | -3.3 | 8.1 | 0.0
O=c1[nH]cnc2c1sc(=S)n2-c1ccccc1 | 22624* | 1.5 | -1.0 | 1.7 | -1.5 | 27.6
COCCNC(=S)N/N=C1\CC(C)CC(C)(C)C1 (stereo unspecified) | 4703 | -4.5 | 0.4 | -1.0 | -7.3 | -9.8
Cc1ccc(C(=O)CSc2nnc(-c3c[nH]c4ccccc34)o2)cc1 | 19814* | 2.0 | -2.2 | u | -6.5 | 19.5
Cn1c(CS(=O)Cc2c(Cl)cccc2Cl)nnc1SCc1c(Cl)cccc1Cl (stereo unspecified) | 16613* | -1.4 | 2.3 | -0.6 | -1.9 | 3.1
Cc1ccc(-c2nnn(CC(=O)N(c3ccccc3F)C(CC(C)C)C(=O)NCC3CCCO3)n2)cc1 (stereo unspecified) | 16688* | -3.0 | -3.9 | -1.1 | -3.5 | 9.6
Cc1c(NC(=S)/C=C2\N(C)c3ccccc3C2(C)C)c(=O)n(-c2ccccc2)n1C | 19375* | 6.6 | -4.5 | 4.3 | -4.1 | 21.2
Cc1ccc(F)cc1NCC(=O)Nc1ccc(Cl)cc1F | 2503 | -3.4 | 5.0 | -0.3 | 0.1 | -4.2
Cc1cc(C(=O)N/N=C/c2cc([N+](=O)[O-])ccc2O)c2ccccc2n1 | 2241 | -7.4 | -5.7 | 0.2 | 0.0 | 6.5
Cc1ccc(N(Cc2ccccc2)C(=O)c2cccc(S(=O)(=O)N3CCOCC3)c2)cc1 | 4639 | 0.4 | 4.0 | -1.7 | 2.7 | -7.4
O=C(N/N=C/c1ccc[nH]1)c1sc2ccccc2c1Cl | 10487 | -13.6 | -3.7 | -1.7 | -2.3 | 37.5*
C=CCNc1oc(Cc2cccc3ccccc23)nc1C#N | 6160 | -10.5 | 3.3 | -0.7 | -1.1 | 5.6
CCCS(=O)(=O)NC(=O)C1(C)CCN(C(=O)Cc2ccc(OC)cc2)C1 (stereo unspecified) | 3180 | -1.9 | 3.7 | -0.5 | -2.4 | 3.5
SMILES | Autofluor counter | BoNT-F LC inh | Mtb FBA inh | BoNT-A LC inh2 | Anthrax LF prot | GDH-TPI inh
CC(=O)Nc1ccc(NC(=O)CSCCc2ccccn2)cc1 | 19811* | 2.9 | 0.1 | 2.4 | 0.0 | 0.0
Cc1cccc(C)c1NC(=O)CSc1nc(-c2ccco2)cc(C(F)(F)F)n1 | 8806 | 0.3 | 1.8 | 0.5 | -4.0 | 33.3*
Cc1cc2c(c(SCC(=O)N(C)c3ccccc3)n1)C(=O)OC2 | 4182 | 21.9 | 0.0 | 0.9 | -2.1 | 6.2
CN(C)CCN(C)C1CN(Cc2ccc([N+](=O)[O-])cc2)S(=O)(=O)C1 (stereo unspecified) | 3817 | -1.2 | -1.6 | 0.1 | -2.3 | 3.3
COc1ccc(N2C(=O)CCC(C(=O)c3ccccc3)=C2C)cc1 | 19774* | 7.5 | -1.8 | u | -2.5 | 15.5
O=C(COC(=O)c1ccc(Br)o1)NCC1CCCO1 (stereo unspecified) | 21346* | 5.3 | 0.7 | 2.6 | 1.6 | 6.6
O=C(O)C[C@H]1c2ccc(C(F)(F)F)cc2S(=O)(=O)N1Cc1ccccc1 | 2937 | 4.1 | 2.7 | 0.1 | 3.9 | -0.9
Cc1ccc(/C=N/NC(=O)c2c[nH]c3ccccc23)o1 | 6037 | -0.8 | -5.7 | 0.1 | -6.3 | 59.3*
CSc1ccccc1C(=O)NCCSc1ccccc1 | 16492* | -2.1 | 1.3 | -0.8 | -4.4 | 8.6
C/C(=C\C(=O)c1ccccc1)NCc1ccc(F)cc1 | 6035 | -59.7 | 3.0 | -2.1 | -1.0 | 31.3*
CCOC(=O)c1nc(Nc2ccc(Nc3ccccc3)cc2)c2ccccc2n1 | 4228 | -3.3 | 0.7 | 0.0 | -3.8 | -3.8
CCc1ccc(CCC(=O)Nc2nnc(C)s2)o1 | 20941* | -1.6 | -4.5 | u | 0.2 | -13.1
O=C(Nc1nnc([C@@H]2C[C@H](O)[C@@H](CO)O2)s1)c1cccc(C(F)(F)F)c1 | 3898 | 4.8 | -1.2 | 0.0 | -2.8 | 8.0
CCCc1cc(=O)oc2c(C)c(OCC(=O)NCCCN3CCOCC3)ccc12 | 6091 | -1.3 | 20.4 | -0.2 | 0.3 | 19.9
O=C(NC1CCCCC1)N1CCC(c2nc3ccccc3[nH]2)CC1 | 22032* | 2.3 | 1.9 | 1.2 | -6.0 | 4.7
Brc1ccc(-n2cc(-c3ccccc3)c3c(NN4CCOCC4)ncnc32)cc1 | 9027 | 6.7 | 0.7 | 1.1 | -0.1 | -7.3
Cc1nc(SCc2cccc(F)c2)[nH]c(=O)c1C#N | 22061* | 4.0 | -1.0 | u | -3.3 | -2.1

Assay outcomes: PubChem BioAssay, several laboratories
